Assay [1] is described as follows: qHTS assay for small molecules that induce genotoxicity in human embryonic kidney cells expressing luciferase-tagged ATAD5 (AID 651632). Also: nearly all actives have a fitted effect of over 15% in size. A digest of the protocol:
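HEK293T cells carrying a luciferase reporter tagged to ATAD5 were exposed to compound or DMSO vehicle for 16 hr at 37C, 5% CO2. Amplite was added, and after 30 min at room temperature luciferase activity was read as a marker of ATAD5 induction.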
For orientation: Quantitative high-throughput screening tests each substance at several concentrations.

A short description of assay [2]: qHTS assay for small molecules that induce genotoxicity in human embryonic kidney cells expressing luciferase-tagged ATAD5 - cell viability (AID 651634; calls by dose curve; also: nearly all actives have a fitted effect of over 25% in size; also: potency is read from the fitted curve at half-maximal effect). A digest of the protocol:
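HEK293T cells expressing luciferase-tagged ATAD5 were exposed to compound or DMSO for 15.5 hr at 37C, 5% CO2. Viability was then read as live-cell protease activity by CellTiter-Fluor fluorescence after 30 min at 37C.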

Assay [3] can be described thus: qHTS assay for small molecule disruptors of the mitochondrial membrane potential - cell viability (AID 720634; calls by dose curve;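 also: human HepG2 liver cancer cells; series mostly up to about 83 µM; nearly all actives have a fitted effect of over 20% in size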). The method, boiled down:
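HepG2 cells seeded overnight at 37 C, then exposed to compound or DMSO for 1 hr at 37 C, 5% CO2. m-MPI dye added, then CellTiter-Glo for 30 min at room temperature; viability read as ATP luminescence.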

Assay [4] is described as follows: qHTS assay for small molecule disruptors of the mitochondrial membrane potential (AID 720635). Also: potency is read from the fitted curve at half-maximal effect. The method, boiled down: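 HepG2 cells (2,000/well) attached overnight at 37C, then took compound for 1 hr at 37C, 5% CO2. Mito-MPS dye was added for 30 min; fluorescence was read at 490/535 nm (monomers) and 540/590 nm (aggregates).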
Assay [5] can be described thus: qHTS assay to test for compound auto fluorescence at 590 nm (red) in HepG2 cells (AID 720674). The method, boiled down: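 Compound auto-fluorescence is scored relative to Rose Bengal sodium, measured at 540/590 nm in live HepG2 cultures after 1 hr compound contact (37 C, 5% CO2).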
Assay [6] can be described thus: qHTS assay to test for compound auto fluorescence at 535 nm (green) in HepG2 cells (AID 720675).
A short description of assay [7]: qHTS assay to test for compound auto fluorescence at 460 nm (blue) in HEK293 cells (AID 720678). A digest of the protocol: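 HEK293 cells (2,000/well, medium with 10% dialyzed FBS) attached 4-5 hr, then exposed to compound overnight at 37C, 5% CO2. Blue fluorescence read at 405/460 nm, with triamterene as reference fluorophore.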
The nature of assay [8]: qHTS assay to test for compound auto fluorescence at 590 nm (red) in HEK293 cells (AID 720679). The method, boiled down:
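HEK293 cells (2,000/well, 10% dialyzed FBS) attached 4-5 hr, then dosed with compound or DMSO and incubated overnight at 37C, 5% CO2. Red fluorescence read at 540/590 nm, Rose Bengal sodium as reference fluorophore.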

A short description of assay [9]: qHTS assay for small molecule agonists of the p53 signaling pathway - cell viability (AID 651633; calls by dose curve; also: nearly all actives have a fitted effect of over 30% in size; also: potency is read from the fitted curve at half-maximal effect). A digest of the protocol: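 p53RE-bla cells, seeded at 4,000 per well and rested 5 h at 37 C/5% CO2, received compounds in DMSO for 16 h at 37 C. CellTiter-Glo was then added, and luminescence was read after 30 min at room temperature to gauge cytotoxicity.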

Results filed as inconclusive are left out. Where a structure was tested more than once in an assay, its records may differ in their call. Calls of active or inactive are those of the source. Unless noted, calls follow the shape of the dose curve; as a rule, active = well fitted curve in the direction sought with a large enough effect in the repeat runs; inconclusive = weak or mixed curves; inactive = no such curve, though single readings can be large; an effect the other way counts as inactive or inconclusive.

`CC1=NN(c2ccc(C(=O)O)cc2)C(=O)C1`: the Potency entry in assay [1], in assay [2], in assay [3], in [4] and in assay [7] was “inactive” throughout. In addition, the compound was called inactive in assay [5], in assay [6] and in assay [8].

Turning to `Oc1cc(O)c(Cl)cc1Cl`, the Potency entry in assay [1], in [9], in assay [2] and in assay [7] was “inactive” throughout. For the same compound, in assay [4], the Potency was 7.03 µM (active). In addition, the compound was called inactive in assay [5], in [6] and in [8].

Consider `CCC1(C)CC(=O)NC1=O` (centres undefined), for which the Potency entry in [1], in assay [9], in assay [2], in assay [3] and in assay [7] was “inactive” throughout. The call in assay [5], in assay [6] and in [8] was inactive.

As for `CCOC(=O)OCC`, the Potency entry in assay [1], in assay [9], in assay [2] and in assay [7] was “inactive” each time. Further, the compound was classed as inactive in assay [5], in [6] and in assay [8].

`CCc1nn(CCCN2CCN(c3cccc(Cl)c3)CC2)c(=O)n1CCOc1ccccc1`: the Potency result in [1], in assay [3] and in [7] was “inactive” throughout. In addition, in assay [9], the Potency was 26.6 µM (active) and inactive. Besides, the call in assay [5] and in assay [6] was inactive.

As for `CCCCCCCCCCCC(=O)[O][Sn]([CH2]CCC)([CH2]CCC)[O]C(=O)CCCCCCCCCCC`, the Potency result in assay [1], in [2], in [3], in assay [4] and in [7] was “inactive” throughout. The outcome in [5], in assay [6] and in assay [8] was inactive.

For the compound `CCN(Cc1cccc(S(=O)(=O)O)c1)c1ccc(C(=C2C=CC(=[N+](CC)Cc3cccc(S(=O)(=O)[O-])c3)C=C2)c2ccccc2)cc1`, the Potency entry in assay [1], in assay [9], in [2] and in [7] was “inactive” in each case. Also, in assay [6], the result was inactive.

In the case of `CC1CN(c2cc3c(cc2F)c(=O)c(C(=O)O)cn3-c2ccc(F)cc2F)CCN1` (centres undefined), the Potency entry in [1], in [2], in assay [3], in [4] and in [7] was “inactive” throughout. For the same compound, the compound was classed as inactive in [5], in assay [6] and in assay [8].

With `Cc1cc2nc3ccc(=[N+](C)C)cc-3sc2cc1N`, the Potency entry in [1] and in assay [7] was “inactive” throughout. In addition, the Potency was 7.5 µM (active) in assay [9] and 3.76 µM (active) in assay [4]. For the same compound, the call in assay [5], in assay [6] and in assay [8] was inactive.

In the case of `O=C(c1ccc(O)cc1)c1ccc(Cl)cc1`, the Potency entry in assay [1], in assay [9], in [2] and in assay [7] was “inactive” throughout. The Potency in assay [4] is 15.7 µM (active). Also, the outcome in assay [5], in assay [6] and in assay [8] was inactive.

In the case of `NC(=O)N(O)[C@@H]1C=C[C@H](Oc2cccc(Oc3ccc(F)cc3)c2)C1`, the Potency entry in assay [1], in assay [9], in [2] and in [7] was “inactive” in each case. Besides, the call in assay [5], in [6] and in [8] was inactive.

For the compound `CN(C)C(=O)Nc1ccc(Oc2ccc(Cl)cc2)cc1`, the Potency result in [1], in assay [9], in assay [2] and in assay [7] was “inactive” each time. In assay [4], the Potency was 6.11 µM (active). The result in assay [5], in [6] and in assay [8] was inactive.

For the compound `CO/N=C1\CN(c2nc3c(cc2F)c(=O)c(C(=O)O)cn3C2CC2)CC1CN` (centres undefined), the Potency result in assay [1], in assay [9], in [2], in [4] and in [7] was “inactive” throughout. Besides, the compound was classed as inactive in assay [5], in assay [6] and in assay [8].

Regarding `CCCCCCCC/C=C\CCCCCCCC(=O)OC(CO)CO`, the Potency result in assay [1], in assay [9], in [2], in assay [4] and in [7] was “inactive” each time. In addition, the outcome in assay [5], in [6] and in [8] was inactive.

Take `CCCCN(CCCC)C(=S)SSC(=S)N(CCCC)CCCC`: the Potency entry in [1], in assay [9] and in [7] was “inactive” in each case. For the same compound, the compound was called inactive in [5], in assay [6] and in [8].

For the compound `CCNC(=O)N1CCN(CCCC(c2ccc(F)cc2)c2ccc(F)cc2)CC1`, the Potency result in [1], in assay [9] and in [7] was “inactive” throughout. Moreover, the compound was called inactive in assay [5], in assay [6] and in assay [8].

`CCCCCCOC(=O)CCCCCCCC(=O)OCCCCCC`: the Potency entry in [1], in assay [2], in [3], in assay [4] and in assay [7] was “inactive” in each case. Further, the compound was classed as inactive in assay [5], in [6] and in assay [8].

`CO[Si](C)(OC)OC`: the Potency entry in assay [1], in [9], in [2] and in [7] was “inactive” in each case. Besides, the outcome in assay [5], in [6] and in assay [8] was inactive.

As for `CC(C)=CC=O`, the Potency entry in assay [1], in [9], in [2], in assay [4] and in assay [7] was “inactive” in each case. In addition, the compound was called inactive in assay [6] and in [8].

Take `COC(OC)(C(=O)c1ccccc1)c1ccccc1`: the Potency result in assay [1], in [9], in assay [2] and in assay [7] was “inactive” each time. Further, the compound was called inactive in assay [5] and in assay [6].

For `Cc1oc(C)c(C(=O)Nc2ccccc2)c1C`, the Potency entry in [1], in [2], in assay [3] and in assay [7] was “inactive” throughout. In addition, the Potency in assay [4] was 27.3 µM (active). The compound was called inactive in [5], in assay [6] and in [8].

With `Cc1ccc(S(=O)(=O)NC2CCCCC2)cc1`, the Potency entry in assay [1] and in assay [7] was “inactive” throughout. The Potency in assay [4] is 21.5 µM (active). Also, the result in assay [6] and in assay [8] was inactive.

For the compound `COc1cc2c(N3CCN(C(=O)Nc4ccc(OC(C)C)cc4)CC3)ncnc2cc1OCCCN1CCCCC1`, the Potency in [9] was 5.31 µM (active); in assay [2], 29.8 µM (active); in assay [4], 26.6 µM (active). For the same compound, the Potency entry in [3] and in [7] was “inactive” each time. The compound was called inactive in assay [6] and in [8].

These data come from PubChem BioAssay (Tox21).
